SIRT5 inh – blocks human SIRT5 desuccinylation of peptide; 330,000 tested, 1.1% active; Purified SirT5, succinyl-peptide AMC, trypsin-coupled fluorescence; inhibition, % at 15 µM; in the data active = inhibition above about 15%
PglD inh – PglD (C. jejuni) enzyme inhibition | purified PglD enzyme, DTNB colorimetric CoA detection | inhibition, % at 12.5 µM | 360,000 tested, 0.098% active; in the data active = inhibition above about 16%, passing the limit was not always enough
FGF22 binding – FGF22 (human) thermal shift binding; activity (Tm shift, normalised), % at 9.99 µM; recombinant FGF22 thermal shift, SYPRO orange fluorescence; percent of sucrose octasulfate shift, DMSO zero; AID 651658; 340,000 tested, 1.5% active; Q9HCT0;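 active = mean Tm shift, scaled 0 neutral to 100 positive control, at about 1.3% or above, every replicate too, limit read from the data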
Target sequence (Q9HCT0 whole entry, looked up): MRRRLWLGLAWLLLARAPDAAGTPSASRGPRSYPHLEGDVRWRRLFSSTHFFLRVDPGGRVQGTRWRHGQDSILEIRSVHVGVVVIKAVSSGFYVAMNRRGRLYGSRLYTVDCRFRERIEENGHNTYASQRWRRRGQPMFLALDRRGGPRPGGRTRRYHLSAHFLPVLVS
dFosB act – mouse delta FosB homodimer activation; P13346; purified delta FosB, TAMRA-CDK5 oligo fluorescence polarization; percent of positive-control signal above neutral wells; activation, % at 25 µM; 340,000 tested, 0.99% active; AID 493131;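 active = mean activation above about 17%, with every replicate also reaching it, limit read from the data, passing the limit was not always enough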
Target sequence (P13346 whole entry, looked up): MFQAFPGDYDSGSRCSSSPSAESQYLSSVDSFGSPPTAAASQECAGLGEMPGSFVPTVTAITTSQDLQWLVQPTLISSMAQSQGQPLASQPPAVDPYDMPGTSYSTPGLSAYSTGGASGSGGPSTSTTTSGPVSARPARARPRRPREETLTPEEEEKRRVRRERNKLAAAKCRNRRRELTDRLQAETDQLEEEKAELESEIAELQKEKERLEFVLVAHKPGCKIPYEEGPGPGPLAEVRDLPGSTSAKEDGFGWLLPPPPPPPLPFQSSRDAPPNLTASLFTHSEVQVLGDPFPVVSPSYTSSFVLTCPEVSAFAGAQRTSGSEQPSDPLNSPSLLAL
PvdQ inh – blocks Pseudomonas aeruginosa PvdQ acylase activity; AID 488965; purified PvdQ acylase, fluorescence plate reader; inhibition, % at 10 µM; 340,000 tested, 0.063% active; in the data active = inhibition above about 30%, passing the limit was not always enough;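 note: 0% = vehicle neutral wells and 100% = reference inhibitor wells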
CDK5 p35 inh – blocks human CDK5/p35 kinase activity. 330,000 tested, 0.01% active. Recombinant CDK5/p35, ADP-Glo luminescence, 60 min. Q00535+Q15078. inhibition, % at 10 µM;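 active = highest replicate inhibition of at least 50% and at least 75% of replicates reaching 50%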;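 note: plate controls were DMSO neutral control for no effect and GW8510 at 10 µM for full effect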
An asterisk follows results filed as active; nt = no result shown. Sampled rows, rich in hits. Any-hit rate of the full collection: about 2.8%.

SMILES	SIRT5 inh	PglD inh	FGF22 binding	dFosB act	PvdQ inh	CDK5 p35 inh
O=C(O)CSc1ncnc2scc(-c3ccccc3)c12	-3.8	3.0	42.8	-3.5	-1.3	4.9
CCN1C(C)=C(C)S/C1=C1\SC(=S)N(C2CCCCC2)C1=O	1.6	nt	44.1*	0.7	-6.2	2.4
NNC(=O)c1cncn1-c1ccc(F)cc1	-9.6	nt	43.6*	-5.6	1.7	-0.4
COc1ccc(NC(=S)NC(=O)c2ccccc2Cl)cc1	-2.0	-2.3	43.2*	1.5	-12.0	-2.6
Cc1ccc(S(=O)(=O)OCC(=O)Nc2ccc(C(=O)O)c(O)c2)cc1	53.4*	nt	0.9	-12.2	-10.4	-1.7
Cc1ccc(S(=O)(=O)N[C@@H]2C=C[C@H](CC(=O)N3CCN(c4ccccc4)CC3)O[C@@H]2CO)cc1	24.7*	-3.4	0.1	nt	nt	nt
O=C(C[C@@H]1CC[C@@H](NC(=O)c2ccncc2)[C@H](CO)O1)NCC1CCCCC1	-0.4	1.0	-0.1	nt	nt	nt
NCCCCCNC(=O)[C@@H]1C[C@@H]2C(=O)N[C@@H](Cc3ccccc3)C(=O)N2[C@@H]1c1ccc(O)cc1	-1.7	-4.9	0.1	nt	nt	nt
C[C@H](CO)N1C[C@H](C)[C@@H](CN(C)Cc2ccc(Cl)c(Cl)c2)OCCCC[C@H](C)Oc2ccc(NC(=O)NC3CCCCC3)cc2C1=O	3.3	-1.3	-1.1	nt	nt	nt
C[C@H]1CCCCO[C@H](CN(C)Cc2ccc3c(c2)OCO3)[C@@H](C)CN([C@@H](C)CO)C(=O)c2cc(NC(=O)NC3CCCCC3)ccc2O1	-0.7	0.5	0.1	nt	nt	nt
Cc1cc(Cl)ccc1OC(C)C(=O)Nc1ccc(C(=O)Nc2ccccc2C(=O)O)cc1 (configuration not stated)	8.9	4.1	1.4*	-16.7	-3.7	-1.3
O=C(c1cccc(F)c1)N1CCN(C(=O)C2CC2)CC1	nt	3.9	nt	-9.6	-5.3	-3.5
CC(C)NC(=O)N(C)C[C@@H]1Oc2c(NC(=O)Nc3ccc(F)cc3)cccc2C(=O)N([C@H](C)CO)C[C@@H]1C	7.6	0.8	-0.6	nt	nt	nt
O=C(C[C@@H]1C[C@@H]2c3cc(NC(=O)NC4CCCC4)ccc3O[C@@H]2[C@@H](CO)O1)NCc1ccc(Cl)cc1	0.6	1.9	0.0	nt	nt	nt
O=C(O)COc1ccccc1/C=N/NC(=O)c1cccc(S(=O)(=O)Nc2cccc(Cl)c2)c1	-2.1	nt	43.0*	-2.3	-8.6	-2.6
Oc1ccc(C[C@H]2CN([C@@H](Cc3ccccc3)CN3CCC[C@@H]3CN3C(=S)NC[C@@H]3Cc3ccccc3)C(=S)N2CC2CCCCC2)cc1	nt	-0.5	0.2	nt	nt	nt
COc1cccc(C2c3[nH]c4ccccc4c3C[C@H]3C(=O)N(C4CCN(Cc5ccccc5)CC4)CC(=O)N23)c1 (some centres not stated)	-3.5	2.7	-0.1	37.8*	-11.8	1.4
O=C(CCN1C(=O)/C(=C\c2ccc(F)cc2)SC1=S)Nc1ccc(O)cc1	-0.3	-3.0	-0.1	32.3*	-8.2	-0.9
O=C(O)c1cnc(-c2ccccc2)nc1-c1ccccc1	2.1	-3.0	0.0	0.2	-5.9	-0.4
CC=Cc1ccc2n(c1=O)C[C@H]1[C@H](CO)[C@@H](C(=O)NCc3ccccc3)[C@@H]2N1CC (mixture of isomers)	-0.8	-1.0	1.4*	nt	nt	nt
CC[n+]1c(-c2ccc(C)cc2)csc1Nc1c(C)n(C)n(-c2ccccc2)c1=O	-6.1	-9.1	0.0	-8.5	-11.6	-0.2
C[C@@]12C(=O)Nc3ccc(Br)cc3C(=O)N1[C@H]1c3ccccc3OC[C@@H]1[C@@H]2c1ccccc1	nt	-1.1	nt	-3.2	1.5	-0.6
C[N+](C)(C)CCN1CCc2ccccc21	21.7*	nt	-0.4	nt	nt	nt
CN(C)Cc1cc(C(C)(C)c2ccccc2)ccc1O	nt	nt	42.9*	-12.2	-8.8	-1.3
CCC(=O)N1CC(=O)N2[C@H](CO)[C@@H](c3ccc(-c4ccccc4F)cc3)[C@@H]2C1	1.0	nt	nt	nt	nt	nt
SMILES	SIRT5 inh	PglD inh	FGF22 binding	dFosB act	PvdQ inh	CDK5 p35 inh
Cc1cccc(C2Nc3cccc4cccc(c34)N2)c1	8.4	-8.6	-0.3	13.3	-4.2	0.4
COc1cc2[nH]c(=O)n(CCCC(=O)N3CC=C(c4ccccc4)CC3)c(=O)c2cc1OC	nt	-4.6	nt	-17.8	-2.7	-1.3
Cc1ccc(S(=O)(=O)Nc2ccc3c(c2)C(=O)N([C@H](C)CO)C[C@H](C)[C@@H](CN(C)Cc2ccc(Cl)c(Cl)c2)OCCCC[C@H](C)O3)cc1	28.1*	8.9	nt	nt	nt	nt
CC(NCc1ccccc1O)c1ccccc1 (configuration not stated)	1.1	2.5	43.2*	-4.1	-11.1	-4.5
CC(C)NC(=O)NNC(=O)c1nn(-c2ccc(F)cc2)ccc1=O	22.2*	nt	0.0	-3.1	-20.7	-1.9
N#C/C(=C\c1ccc(C(=O)O)cc1)c1nc2sc3c(c2c(=O)[nH]1)CCCC3	19.9*	nt	-0.1	-16.5	-13.0	-0.1
CCOC(=O)CNC(=O)C12CC3CC(CC(C3)C1)C2	15.8*	nt	0.2	3.9	3.4	0.4
COc1cccc(NC(=O)N[C@H]2C=C[C@H](CC(=O)Nc3ccc(-c4ccccc4)cc3)O[C@@H]2CO)c1	nt	0.8	-0.2	nt	nt	nt
O=C(O)COc1ccc(/C=N/NC(=O)c2ccc(-c3csc(Nc4ccc(Cl)cc4)n3)cc2)cc1	28.4*	2.9	0.3	-10.6	-9.6	0.1
CCS(=O)(=O)c1ccc2oc(Nc3ccc(OC)cc3)nc2c1	-2.5	-5.5	0.3	4.4	-13.0	0.1
COc1ccc(S(=O)(=O)N2CCOC23CCN(S(=O)(=O)c2ccccc2)CC3)cc1	26.8*	1.4	-0.2	-1.8	-12.3	1.0
COc1ccc(C(=O)NCC(=O)NCC2(N(C)C)CCCCC2)cc1OC	nt	3.6	nt	9.7	-17.6	0.6
Cc1ccc(S(=O)(=O)N2CCN(C(=O)c3ccccn3)CC2)cc1	-3.2	-1.5	43.1*	-2.1	-3.3	-1.5
C[C@H]1CCCCO[C@H](CN(C)Cc2ccc(Cl)c(Cl)c2)[C@@H](C)CN([C@@H](C)CO)C(=O)c2cc(NS(=O)(=O)c3ccccc3)ccc2O1	0.3	nt	-0.1	nt	nt	nt
Cc1cc(NC(=O)c2ccccc2F)nc2c1c(=O)oc1ccccc12	-6.9	-1.4	43.9*	-8.8	-8.1	-1.2
Cc1ccc(C(=O)N2CCN(Cc3ccc4c(c3)OCO4)CC2)cc1S(=O)(=O)N1CCOCC1	16.0*	nt	0.0	-11.3	-25.6	1.3
O=C(Cn1nc(C(=O)O)c2ccccc2c1=O)Nc1cccc(S(=O)(=O)N2CCCC2)c1	-0.8	-1.5	-0.1	-9.2	2.8	-0.1
O=C(NCC(c1ccco1)N1CCN(c2ccccc2F)CC1)C(=O)NC1CCCCC1 (configuration not stated)	1.8	-1.4	0.1	-3.4	1.9	1.5
